Experimental data published in PubChem BioAssay (NCI).
The panel holds about 83,000 compounds, 20% with a hit somewhere; the sample as a whole holds those more often.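 Activity criterion: percent growth below 10, measured after cells in 96-well plates were exposed to a single compound concentration for 48 hours.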 Active and inactive are the calls of the source.

system: HL-60(TB) leukemia; experiment: NCI-60 one-dose screen, 48 h (100 = growth as untreated, 0 = no growth, -100 = all killed); settings: 10 µM unless noted

Structure (SMILES) | growth
CSCCCNC(=O)c1ccc2c(c1)/C(=C/c1[nH]c(C)cc1C)C(=O)N2 | 46.1% (inactive)
C[PH+](c1nc2ccccc2nc1[PH+](C)C(C)(C)C)C(C)(C)C.C[PH+](c1nc2ccccc2nc1[PH+](C)C(C)(C)C)C(C)(C)C.[Au+].[Cl-] (configuration not stated) | 12% (inactive)
CC1=C2[C@@H](CC1)[C@]1(C)O[C@@](c3ccccc3)(C[C@H]1OC(=O)CO)[C@H]2OC(=O)/C=C/c1ccccc1 | 88.5% (inactive)
CCOc1c(Br)cc(C2C(C(=O)OC)=CN(C)C=C2C(=O)OC)cc1OC | 35.5% (inactive)
COc1ccc(-c2[nH]ncc2/C=C/c2cc(C(F)(F)F)[nH]c(=O)n2)cc1 | 92% (inactive)
C=C1C(=O)O[C@H]2[C@H]1CC/C(COC(=O)NCc1ccc(Cn3c(=O)sn(CCCI)c3=O)cc1)=C\CC[C@@]1(C)O[C@@H]21 | -9.41% (active)
O=C1/C(=C\c2cccc3nccnc23)SC(=S)N1CCc1ccc(O)cc1 | 79.5% (inactive)
COc1c(C)c2c(c(O)c1C/C=C(\C)CCC(=O)OCCN1CCOCC1)C(=O)OC2 | 36.7% (inactive)
COC(=O)c1cc2c(/C=C3/NC(=S)NC3=O)coc2n1C | 100% (inactive)
C/C=C(/C)C(=O)O[C@@H]1CC(C)(C)CC2C34OC(=O)[C@@]21CC[C@@]3(C)[C@]1(C)CCC2C(C)(C)C(=O)CC[C@]2(C)C1C[C@@H]4O (some centres not stated) | 6.92% (active)
Nc1ncnc2c1N=C(c1ccc3c(c1)OCO3)CC(c1ccc([N+](=O)[O-])cc1)N2 (configuration not stated) | 88.7% (inactive)
Cc1nc2c(nnn2-c2ccccc2)c2nc(-c3ccc(Cl)cc3)oc(=O)c12 | 98.8% (inactive)
